Laboratory results from the antibiotic and cytotoxicity screens of Wong et al. (2023).
Screen size: about 39,000 compounds; about 3,300 (8.5%) were called active. For the sample, actives were picked, then their nearest neighbours and some compounds at random.

system: HepG2; experiment: cytotoxicity call (relative viability < 0.9); conditions: 10 µM

Compound	cytotoxicity call
CC1=CC(=O)c2c(O)cccc2C1=O	active
N[C@@H](c1ccccc1)[C@@H](N)c1ccccc1	inactive
O=C(NC(=O)c1c(F)cccc1F)Nc1ccc(Cl)cc1	inactive
C[C@@H]1O[C@@H](O[C@H]2CC[C@]3(C=O)[C@H]4CC[C@]5(C)[C@@H](C6=CC(=O)OC6)CC[C@]5(O)[C@@H]4CC[C@]3(O)C2)[C@H](O)[C@H](O)[C@H]1O	active
NC1(Cc2ccc(Cl)cc2)CC1	inactive
C[C@H]1CN([C@@H](C)CO)C(=O)CCCn2cc(nn2)CO[C@H]1CN(C)C(=O)Oc1cccc2ccccc12	inactive
CC(=O)OC(C)(C)/C=C/C(=O)C(C)(O)[C@H]1[C@H](O)C[C@@]2(C)[C@H]3CC=C4[C@@H](C[C@H](O)C(=O)C4(C)C)[C@]3(C)C(=O)C[C@]12C (stereo not given in full)	active
COCCCNC(=O)[C@@]1(Cc2ccccc2N=[N+]=[N-])N=C(c2ccc(OCCCO)cc2)O[C@H]1c1ccccc1N=[N+]=[N-]	inactive
CN(C)C(=O)Oc1ccc[n+](C)c1	inactive
CC(=O)N[C@H]1CCSC1=O	inactive
C=C[C@H]1[C@H](O[C@@H]2O[C@H](CO)[C@@H](O)[C@H](O)[C@H]2O)OC=C2C(=O)OCC[C@H]21	inactive
N[C@H]1CCCN(Cc2cccnc2)C1	inactive
C[C@H](CO)N1C[C@H](C)[C@@H](CN(C)C(=O)Oc2ccccc2)OCc2ccccc2-c2c(n(C)c3ccccc23)C1=O	inactive
COc1ccc2c(c1O)-c1c(OC)c(OC)cc3c1C(C2)N(C)CC3 (stereo not given)	inactive
C[C@@H]1CCC(=O)O1	inactive
Cc1nc(-c2ccc(-c3ccc(C(=O)N4CCc5cc6c(cc54)C4(CCN(C)CC4)CO6)cc3)c(C)c2)no1	active
C[C@@H]1[C@H](O)[C@@H](C)/C=C\C=C/CC\C=C/C=C\C=C/C=C\[C@H](O[C@@H]2O[C@H](C)[C@@H](O)[C@H](N)[C@@H]2O)C[C@@H]2O[C@](O)(C[C@@H](O)[C@H](O)CC[C@@H](O)C[C@@H](O)C[C@@H](O)CC(=O)O[C@H]1C)C[C@H](O)[C@H]2C(=O)O	inactive
[N-]=[N+]=NCc1ccccc1C[C@]1(C(=O)N2CCCCC2)N=C(c2ccc(OCCCO)cc2)O[C@H]1c1ccccc1N=[N+]=[N-]	active
O=C1CC(=O)N(Cc2ccccc2)C(=O)N1	inactive
N#[N+]CC(=O)CC[C@H](N)C(=O)O	inactive
O=C1NC(=S)NC(=O)C1CN1CCOCC1	inactive
NCC(=O)c1ccccc1	inactive
CC(C)N1CCO[C@H]2CN(C(=O)N(C)C)C[C@@H]21	inactive
CN1[C@@H]2CNc3ccccc3[C@@H]2[C@@H]1CO	inactive
CO[C@@H]1C=C[C@@H]2[C@H]1N2CCO (stereo not given in full)	inactive
CNc1ccc(C(=O)C[C@@H](O)CC[C@@H](C)[C@H]2OC(=O)C[C@@H](O)CC(=O)C[C@@H](O)C[C@@H](O)C[C@@H](O)C[C@@H](O)C[C@@]3(O)C[C@@H](O)[C@H](C(=O)OC)[C@@H](C[C@@H](O[C@@H]4O[C@H](C)[C@@H](O)[C@H](N)[C@@H]4O)\C=C/C=C\C=C/C=C\C=C/C=C\C=C/[C@@H]2C)O3)cc1	inactive
[N-]=[N+]=Nc1ccccc1C[C@@]1(C(=O)NCc2ccccc2)N=C(c2ccc(OCCCO)cc2)O[C@@H]1c1ccccc1N=[N+]=[N-]	inactive
COC(=O)[C@H]1[C@H](CO)[C@H]2Cn3c(ccc(C4=CCCC4)c3=O)[C@@H]1N2S(=O)(=O)c1cn(C)cn1	inactive

Compound	cytotoxicity call
CC(=O)OC1CCC2(C)C(CCC3C2CCC2(C)C(C4=CC(=O)OC4)C(OC(C)=O)CC32O)C1 (stereo not given)	active
C=C1[C@H]2CC[C@H]3[C@]4(C)C[C@H](O[C@H]5O[C@@H](CO)[C@@H](OS(=O)(=O)O)[C@H](OS(=O)(=O)O)[C@H]5OC(=O)CC(C)C)C[C@@H](C(=O)O)[C@H]4CC[C@]3(C2)[C@H]1O	inactive
CC(=O)OC1CC2(C)C(c3ccoc3)CC3OC32C2(C)C(=O)C(O)=C3C(C)(C)C(=O)C=CC3(C)C12 (stereo not given)	active
COC(C)(C)CCC[C@H](C)C/C=C/C(C)=C/C(=O)OC(C)C	inactive
Oc1ccccc1-c1ccccc1O	inactive
CC12CCC(=O)C=C1CCC1C2CCC2(C)C(O)CCC12 (stereo not given)	inactive
CC[C@@H](N)[C@@H](O)c1ccc(O)c(O)c1	inactive
C=C[C@H]1CN2CC[C@@H]1C[C@@H]2CO	inactive
C[C@@H]1CC[C@@]2(OC1)O[C@H]1C[C@H]3[C@@H]4CC=C5C[C@@H](O[C@@H]6O[C@H](CO)[C@@H](O[C@@H]7O[C@@H](C)[C@H](O)[C@@H](O)[C@H]7O)[C@H](O)[C@H]6O[C@@H]6O[C@@H](C)[C@H](O)[C@@H](O)[C@H]6O)CC[C@]5(C)[C@H]4CC[C@]3(C)[C@H]1[C@@H]2C	active
CC1=C[C@H]2[C@]3(O)[C@H](C=C(CO)C[C@]2(O)C1=O)[C@H]1C(C)(C)[C@@]1(O)[C@H](O)[C@@H]3C	inactive
C[C@H](CO)N1C[C@H](C)[C@H](CN(C)C(=O)Oc2ccc3ccccc3c2)OCc2cn(nn2)CCCC1=O	inactive
C[C@H](O)[C@@]12[C@H]3CC=C[C@@H]1N2CC3 (stereo not given in full)	inactive
NCC1(c2ccc(Cl)cc2)CC1	inactive
O=[N+]([O-])c1c(NCCO)ccc2nonc12	inactive
Cc1[nH]c2ccccc2c1CN(C)C	inactive
CC(C)(C)[C@]1(O)C[C@@H]2OC(=O)C[C@]23C(=O)O[C@@H]2OC(=O)[C@H](O)[C@]231	inactive
C=CCC1(O)CCC2C3CCC4=CC(=O)CCC4=C3C=CC21C (stereo not given)	inactive
Cc1ccc(OC(=O)N(C)C[C@@H]2OCc3ccccc3-c3c(n(C)c4ccccc34)C(=O)N([C@@H](C)CO)C[C@H]2C)cc1	inactive
COCCN1[C@@H]2CC[C@H]1CN(c1ncccn1)C2	inactive
CCn1cnc2c(Nc3cccc(Cl)c3)nc(N[C@@H]3CCCC[C@@H]3N)nc21	active
CC(C)C[C@H](NC(=O)[C@H](CO)NC(=O)CNC(=O)[C@H](CC(C)C)NC(=O)[C@H](CCC(=O)O)NC(=O)[C@H](Cc1ccc(O)cc1)NC(=O)[C@H](CO)NC(=O)[C@H](CC(N)=O)NC(=O)[C@H](Cc1ccccc1)NC(=O)[C@H](CO)NC(=O)[C@@H](N)CSSC[C@H](N)C(=O)N[C@@H](Cc1ccc(O)cc1)C(=O)NCC(=O)N[C@@H](CCCNC(=N)N)C(=O)N[C@@H](CCCCN)C(=O)N[C@@H](CCCCN)C(=O)N[C@@H](CCCNC(=N)N)C(=O)N[C@@H](CCCNC(=N)N)C(=O)N[C@@H](CCC(N)=O)C(=O)N[C@@H](CCCNC(=N)N)C(=O)N[C@@H](CCCNC(=N)N)C(=O)N[C@@H](CCCNC(=N)N)C(=O)O)C(=O)O	inactive
CNC(C)C(O)c1ccccc1.Cl (stereo not given)	inactive
C=CCc1ccc(OC)cc1	active
CC12CCC3C(CCC4CC(O)CCC43C)C1CCC2=O (stereo not given)	inactive
Cn1cc(C(=O)Nc2nn[nH]n2)c2ccccc21	inactive
CN[C@H]1C[C@@H](N)[C@H](O)[C@@H](O[C@@H]2O[C@H](CO)[C@H](O)[C@@H]3O[C@@]4(O[C@H]23)O[C@H]([C@@H](N)CO)[C@H](O)[C@H](O)[C@H]4O)[C@@H]1O	inactive
O=C([O-])c1ccccc1-c1c2cc(Br)c(=O)cc-2oc2[c]([Hg][OH])c([O-])c(Br)cc12.[Na+].[Na+]	inactive
